This is an account of results in PubChem BioAssay AID720700 (The Scripps Research Institute Molecular Screening Center, 2013).

Structures are written as SMILES. Several values for one entry are separate records, joined by “and”; a condition that tells them apart may be missing. Equal values may be shown once. The campaign covered roughly 370,000 compounds. About 3,100 (0.84%) were called active. No stated cut-off is given here; in the data, active means inhibition above about 9.5%; inactive means the rest. For the sample, actives were picked, then their nearest neighbours and some compounds at random.

Sequence of 1-phosphatidylinositol 4,5-bisphosphate phosphodiesterase gamma-1 (Homo sapiens) (P19174 whole entry, looked up): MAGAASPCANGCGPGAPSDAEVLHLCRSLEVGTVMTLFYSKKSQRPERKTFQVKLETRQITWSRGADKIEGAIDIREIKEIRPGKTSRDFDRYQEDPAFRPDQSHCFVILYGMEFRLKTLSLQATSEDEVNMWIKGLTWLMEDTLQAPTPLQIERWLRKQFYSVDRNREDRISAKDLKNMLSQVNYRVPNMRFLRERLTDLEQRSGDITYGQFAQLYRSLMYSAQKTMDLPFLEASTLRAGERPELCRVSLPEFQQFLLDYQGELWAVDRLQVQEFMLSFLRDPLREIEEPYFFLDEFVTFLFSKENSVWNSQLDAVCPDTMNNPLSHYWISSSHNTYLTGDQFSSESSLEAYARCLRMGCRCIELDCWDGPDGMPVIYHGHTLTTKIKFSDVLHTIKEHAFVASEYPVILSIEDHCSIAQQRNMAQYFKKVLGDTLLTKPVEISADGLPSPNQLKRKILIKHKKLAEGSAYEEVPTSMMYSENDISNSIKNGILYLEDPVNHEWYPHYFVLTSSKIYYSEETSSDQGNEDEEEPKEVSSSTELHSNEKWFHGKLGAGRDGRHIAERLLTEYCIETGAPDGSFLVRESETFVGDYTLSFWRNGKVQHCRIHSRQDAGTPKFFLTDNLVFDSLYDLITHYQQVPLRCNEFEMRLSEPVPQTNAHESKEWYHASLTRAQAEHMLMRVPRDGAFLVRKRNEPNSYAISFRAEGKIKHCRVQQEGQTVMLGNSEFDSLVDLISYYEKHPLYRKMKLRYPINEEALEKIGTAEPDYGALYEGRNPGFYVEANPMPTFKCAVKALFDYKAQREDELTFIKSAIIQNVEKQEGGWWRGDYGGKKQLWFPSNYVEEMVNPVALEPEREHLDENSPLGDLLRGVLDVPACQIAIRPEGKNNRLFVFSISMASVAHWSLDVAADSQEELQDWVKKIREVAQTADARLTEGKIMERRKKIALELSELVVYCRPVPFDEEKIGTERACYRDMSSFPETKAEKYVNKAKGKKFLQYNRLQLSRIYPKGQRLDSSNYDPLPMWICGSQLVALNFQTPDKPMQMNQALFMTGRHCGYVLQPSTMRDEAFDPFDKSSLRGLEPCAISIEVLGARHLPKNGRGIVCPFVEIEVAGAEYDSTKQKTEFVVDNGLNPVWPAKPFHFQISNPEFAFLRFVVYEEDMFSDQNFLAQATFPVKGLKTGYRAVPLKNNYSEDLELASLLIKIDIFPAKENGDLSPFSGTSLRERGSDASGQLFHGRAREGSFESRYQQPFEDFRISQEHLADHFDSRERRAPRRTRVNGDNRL

This assay has as its target 1-phosphatidylinositol 4,5-bisphosphate phosphodiesterase gamma-1 (Homo sapiens) (UniProt P19174). Description: PLC-gamma1 enzyme inhibitors, primary screen, biochemical, fluorescence, purified enzyme (AID 720700). Particulars: purified PLC-gamma1, fluorogenic substrate, at 12.2 µM, hits give high values.
`CC(=O)N1CN2CN(C(C)=O)CC(C(=O)c3ccc(Br)cc3)(C2)C1`: the inhibition – broadly, the drop in the measured response relative to a control, in per cent – was 11.9% (active).
Under `O=C(NC1CCCCC1)N1Cc2cc(N3CCCCC3)ccc2-n2nncc2C1` stands -5.89% (inactive).
Next, `Oc1ccc2c3c1OC1[C@H](O)CC[C@@]4(O)[C@@H](C2)N(CC2CC2)CC[C@]314` (stereo not given in full): -3.08% (inactive) and -2.01% (inactive).
For `CCOC(=O)C(O)(c1ccc(N)c(OC)c1)C(F)(F)F` (stereo not given), the inhibition was 0.45% (inactive).
Under `COC(=O)C1=C(c2ccc(F)cc2OCc2ccccc2)C[C@@H]2CC[C@H]1N2C(=O)NCc1ccc(Cl)cc1` stands 4.35% (inactive); under `CN(C)CCN(CC1CCCN(Cc2ccccc2F)C1)C(=O)Cc1ccc(F)c(F)c1` (stereo not given), 1.2% (inactive); under `CCN(CC)P(=O)(Oc1cccc(C)c1)N(CC)CC`, 7.26% (inactive).
Regarding `COC(=O)C1=C(c2ccc(-c3ccccc3)c(F)c2)C[C@@H]2CC[C@H]1N2C(=O)NCc1ccc(F)cc1`, the inhibition was 11.8% (active).
In the case of `COC(=O)C1=C(c2cccc(OCc3ccccc3)c2)C[C@@H]2CC[C@H]1N2C(=O)NCc1ccc(Br)cc1`, the inhibition is 0.93% (inactive).
`Cc1cc(-c2ccc(N)c(C)c2)ccc1N`: the inhibition was 2.25% (inactive).
